Screening data: PubChem BioAssay, NMMLSC
Proteasome disasm – inhibitors of ATP-driven 26S proteasome dissociation, primary screen, biochemical, bead-based flow cytometry, GFP-tagged proteasome; anti-FLAG beads, GFP-proteasome disassembly; inhibition of disassembly, % (test concentration not listed); hit rate 0.2% among 24,000; AID 751, 2007;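 active means inhibition of disassembly above about 33%, limit read from the data; inconclusive means likely self-fluorescent, control bead median signal at least 40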;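 further: higher percent means more bead fluorescence retained so stronger block of disassembly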
LNCaP diff act – activators of LNCaP prostate cell differentiation, primary screen, flow cytometry side scatter; 4 d; side scatter shift, % at 10 µM; hit rate 0.56% among 24,000;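 active means side scatter shift above 30%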;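 further: androgen-responsive LNCaP prostate cancer cells in charcoal-stripped serum medium; higher shift means more granular cells and more differentiation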
QS inhibitor – S. aureus quorum sensing inhibitors, primary screen, RNAIII-GFP reporter, flow cytometry; inhibition, % at 2 µM; hit rate 0.3% among 24,000; S. aureus RN6390 RNAIII-GFP reporter, AIP-induced, flow cytometry 3 h; AID 527, 2006;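 active means share of bacteria positive for the green fluorescent reporter and its mean brightness both inhibited by 50% or more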
Large screens that a line does not name were inactive. Shown are actives, neighbours in structure and some others; about 1% of the full set was active somewhere.

Cc1ccccc1-c1nc(CN2CCC(C(=O)O)CC2)c(C)o1	none
COC(=O)c1cc(-c2ccccc2)sc1NC(=O)c1cc(C)on1	LNCaP diff act 35.0
N#Cc1nc(COc2ccccc2F)oc1NCc1ccc(F)cc1	none
COc1ccc(CCNc2oc(COc3ccccc3F)nc2C#N)cc1	Proteasome disasm 48.5
Cc1ccc(Cn2c(SCC(C)C)nc3c2c(=O)n(C)c(=O)n3C)cc1	none
COc1ccc(CCNC(=O)C2CCN(Cc3nc(-c4ccccc4C)oc3C)CC2)cc1OC	none
CN1CCN(c2cc3c(c4c2[nH]c2ccccc24)C(=O)CC(C)(C)C3)CC1	LNCaP diff act 63.0
CCCCCCNC(=O)CC(NS(=O)(=O)c1ccc(NC(C)=O)cc1)C(C)C (stereo not given)	none
COc1ccc(CCn2c(-c3ccco3)nc3nc4ccccc4nc32)cc1	none
COCCNC(=O)CC(NS(=O)(=O)c1ccc(NC(C)=O)cc1)C(C)C (stereo not given)	LNCaP diff act 31.0
CCN(CC)CCCNc1oc(-c2cccc(Cl)c2)nc1C#N	LNCaP diff act 32.0
CN1CCCN(C(=O)c2cc(=O)[nH]c3ccccc23)c2nc3ccccc3nc21	none
Cc1ccc(C)c(N2CCN(S(=O)(=O)c3c(C)noc3/C=C/N(C)C)CC2)c1	Proteasome disasm 48.8
COc1ccc(OCC(O)CN2CCCCC2)cc1 (stereo not given)	none
COc1cc(OC)cc(-c2nnc(SCC(=O)Nc3cc(C)on3)o2)c1	none
CNc1nn(-c2cccc(Cl)c2)nc1N	Proteasome disasm inconclusive
O=C(CN1C(=O)C2(OCCO2)c2ccccc21)c1ccc(Br)cc1	none
O=C1CS/C(=N\C(=O)N2c3ccccc3Sc3ccccc32)N1	QS inhibitor 87.3
COC(=O)c1ccc(C(=O)OC)c(NC(=O)c2oc(C)nc2C)c1	none
CCNC(=O)CC1C(=O)N(c2ccccc2)C(=O)N1Cc1ccc(OC)cc1 (stereo not given)	none
Cc1ccccc1-c1nc(CN2CCC(C(=O)NCCC3=CCCCC3)CC2)c(C)o1	LNCaP diff act 34.0
COc1ccc(-c2nc(CS(=O)CC(=O)NCc3ccc(Cl)cc3)c(C)o2)cc1 (stereo not given)	none
COC(=O)c1ccc(CSc2nc3c(cnn3-c3ccc(Cl)cc3)c(=O)[nH]2)o1	QS inhibitor 70.8
Cn1cc(C2NC(=O)c3c(sc4c3CCCC4)N2)c2ccccc21 (stereo not given)	Proteasome disasm inconclusive
C=CCn1c(=N)n(CC(O)COc2ccccc2OC)c2ccccc21 (stereo not given)	none
O=C(CCCn1c(=S)[nH]c2cc3c(cc2c1=O)OCO3)N1CCN(c2ccccc2)CC1	none
COc1ccc(-c2nc(C#N)c(NCCN(C)C)o2)cc1	none
Cc1ccc(OCC(O)Cn2c(=N)n(CCN3CCCCC3)c3ccccc32)cc1 (stereo not given)	LNCaP diff act 58.0
Cc1cc2cc(CNC(=O)c3ccc4c(c3)OCO4)ccc2[nH]1	none
COC(=O)c1ccc(CSc2nc3c(cnn3-c3ccc(F)cc3)c(=O)[nH]2)o1	none
Cc1ccccc1Cn1c(=O)c2c(nc3n2CCN3Cc2ccco2)n(C)c1=O	none
Cn1cc(NC(=O)c2cc(NC(=O)c3cc(NC=O)cn3C)cn2C)cc1C(=O)NCCC(=N)N	none
O=C(CCCn1c(=S)[nH]c2cc3c(cc2c1=O)OCO3)N1CCc2ccccc2C1	QS inhibitor 65.7
Cc1ccccc1-c1nc(CN2CCC(C(=O)NC3CCN(Cc4ccccc4)CC3)CC2)c(C)o1	LNCaP diff act 48.0
Cn1cc(/C=N/n2cnc3sc4c(c3c2=O)CCCC4)c2ccccc21	QS inhibitor 68.4
Nc1nc(-c2ccc(Br)s2)c(Br)s1	none
COc1ccc(Cn2c(C)nc3c(c2=O)c2nc4ccccc4nc2n3Cc2ccco2)cc1	LNCaP diff act 58.0
Cc1noc(/C=C/N(C)C)c1S(=O)(=O)N1CCN(c2ccccc2)CC1	none
CC(C)(C)n1ncc2c(=O)n(CC(=O)N3CCN(c4ccccc4)CC3)cnc21	none
O=C1CSC(=Nc2ccccc2)N1	none (no result: Proteasome disasm, LNCaP diff act)
COc1cc(NC(=O)c2cc(C)on2)cc(OC)c1OC	none
CCCCCn1c(=N)n(CC(O)COc2ccccc2OC)c2ccccc21 (stereo not given)	LNCaP diff act 34.0
O=C(CSc1nnc(CNC(=O)c2ccccc2F)o1)c1ccccc1	none
